{"source": "PubChem BioAssay", "note": "For some of these results: Results with a measured potency or affinity are listed apart. Records with an inconclusive call do not appear. The list shows a part of the results. Calls of active or inactive are those of the source.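 How the source made its calls, unless noted: active means signal-lowering compounds whose fitted half-maximal concentration is at or below twice the top tested dose in every run; inconclusive means runs disagree, flat 30 to 70% inhibition, or poor curve fit; inactive means the rest.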", "data": [{"assay": "DNA binders by acridine orange displacement, dose response, counter-screen for EWS/Fli inhibitor project, biochemical, fluorescence polarization, cherry-pick (AID 720586;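 active means fitted curve reaches a 35% signal fall AC35 below twice the sample's top valid tested dose, actives reach about 48 µM in these data; inactive means the rest, including activity in the rising direction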;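 further: lower polarization ratio signals compound binding to DNA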)", "conditions": "salmon sperm DNA acridine orange fluorescence polarization; series mostly up to 68 µM", "values": [{"smiles": "C[C@H](CO)N1C[C@H](C)[C@H](CN(C)Cc2ccc(C(F)(F)F)cc2)Oc2ccc(NC(=O)CCCCCC(=O)Nc3ccccc3N)cc2CC1=O", "AC35": "inactive"}, {"smiles": "C(=N\\Nc1ccc2ccccc2n1)/c1ccc2c(c1)OCO2", "AC35": "inactive"}, {"smiles": "COc1ccc(-c2nc3c(s2)CCc2onc(-c4ccc(OC)cc4)c2-3)cc1", "AC35": "inactive"}, {"smiles": "CCC(C)Cn1c(O)cc2nn(-c3nc4ccccc4s3)c(=O)c-2c1C", "note": "(configuration not stated)", "AC35": "48.3 µM (active)"}, {"smiles": "COC(=O)Cc1[nH]n(-c2nc3ccccc3s2)c(=O)c1C(C)=Nc1ccc(OC)cc1", "AC35": "inactive"}, {"smiles": "COc1ccc(Nc2ncnc3ccc(Br)cc23)c(OC)c1", "AC35": "inactive"}, {"smiles": "OCCN1CCN(C(=S)c2ccc(-c3ccccc3)cc2)CC1", "AC35": "inactive"}, {"smiles": "COc1ccc(OC)c(Cc2cnc3nc(N)nc(N)c3c2C)c1", "AC35": "inactive"}, {"smiles": "C[C@@H]1CN([C@@H](C)CO)C(=O)c2cc(NS(=O)(=O)c3ccccc3)ccc2O[C@@H]1CN(C)Cc1ccc(C(=O)Nc2ccccc2N)cc1", "AC35": "inactive"}, {"smiles": "CC(=O)Nc1ccc(S(=O)(=O)Nc2ccc(N3CCCCC3)cc2)cc1", "AC35": "inactive"}, {"smiles": "N#C[C@@H]1[C@H](c2ccc(C#Cc3cccc(F)c3)cc2)[C@@H](CO)N1C(=O)C1CCCC1", "AC35": "inactive"}, {"smiles": "C[C@H](CO)N1C[C@H](C)[C@H](CN(C)CC2CCCCC2)Oc2ccc(NC(=O)CCCCCC(=O)Nc3ccccc3N)cc2CC1=O", "AC35": "inactive"}, {"smiles": "COc1ccc(/C=C2\\SC(=S)N(CCCC(=O)NC3CCCC3)C2=O)cc1OC", "AC35": "inactive"}, {"smiles": "Cc1ccc(C)c(S(=O)(=O)N2CCN(c3ncnc4sccc34)CC2)c1", "AC35": "inactive"}]}, {"assay": "inhibitors of CMV-promoter luciferase reporter, dose response, counter-screen for Pax8 inhibitor project, cell-based, HEK293, luminescence, dry powder (AID 743020);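 further: HEK293 cells stably expressing the CMV luciferase reporter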", "conditions": "SteadyGlo luminescence, 24 h; series mostly up to 35 µM", "values": [{"smiles": "COc1cc(OC)c2c(-c3cccc(-c4ccc(OC)c(F)c4)c3)cc(=O)oc2c1", "outcome": "inactive"}, {"smiles": "CCc1cc(-c2n[nH]c(C)c2-c2nc3ccccc3n2C)c(O)cc1O", "outcome": "inactive"}, {"smiles": "CCOC(=O)c1c(C)[nH]c2c1-c1ccccc1C(=O)C2=O", "outcome": "inactive"}, {"smiles": "S=c1sc2c(Cl)ncnc2n1-c1ccccc1", "outcome": "inactive"}, {"smiles": "Cn1c(CCN2CCCC2)nc2cc(NS(=O)(=O)c3ccccc3)ccc21", "outcome": "inactive"}, {"smiles": "COc1ccc(F)cc1-c1cc(NC=O)c2ncc(-c3cc(OC)c(OC)c(OC)c3)n2c1", "outcome": "inactive"}, {"smiles": "Nc1nc(=S)c2[nH]cnc2[nH]1", "outcome": "inactive"}, {"smiles": "COc1ccc(C2=NNC(=Nc3cc(S(=O)(=O)N(C)C)ccc3C)SC2)c(OC)c1", "outcome": "inactive"}, {"smiles": "C(=Cc1cnc2ccccc2n1)c1ccc2c(c1)OCO2", "outcome": "inactive"}, {"smiles": "C=C(C)c1nc(Oc2ccccc2)nc(Oc2ccccc2)n1", "outcome": "inactive"}, {"smiles": "O=C(Nc1ccc(N2CCN(C(=O)c3ccccc3)CC2)cc1)c1ccc([N+](=O)[O-])o1", "outcome": "inactive"}, {"smiles": "COc1ccccc1C(=O)Nc1nc2ccccc2[nH]1", "outcome": "inactive"}, {"smiles": "O=C(NC1CCCCC1)C(c1cccnc1)N(C(=O)CCl)c1ccc(F)cc1", "note": "(configuration not stated)", "outcome": "inactive"}, {"smiles": "O=C(CCl)N(Cc1ccccc1)c1ccccc1", "outcome": "inactive"}, {"smiles": "Cc1nc(Nc2nc(CSc3nc4ccccc4[nH]3)cc(=O)[nH]2)nc2ccccc12", "outcome": "inactive"}, {"smiles": "CCOc1ccc(C(=O)C(CCC(CN(C)C)C(=O)c2ccc(OCC)cc2)CN(C)C)cc1", "note": "(configuration not stated)", "outcome": "inactive"}, {"smiles": "Cc1cnc(NC(=O)c2ccc3c(c2)OCCO3)s1", "outcome": "inactive"}, {"smiles": "O=C(NCc1cc(C(F)(F)F)ccc1Cl)c1cccc2c1C(=O)c1ccc(N3CCC(N4CCCCC4)CC3)cc1S2(=O)=O", "outcome": "inactive"}, {"smiles": "OCCCNc1nccc(-c2cc(Nc3cccc(Cl)c3)ncn2)n1", "outcome": "inactive"}, {"smiles": "O=C(Nc1cccc(Cl)c1)Nc1nnc(-c2ccncc2)s1", "outcome": "inactive"}, {"smiles": "COc1ccc(/C=N/NC(=O)c2[nH]c3ccc(Br)cc3c2-c2ccccc2)cc1", "outcome": "inactive"}, {"smiles": "Cc1cccc(N(Cc2cc(=O)[nH]c3ccccc23)C(=O)CCl)c1", "outcome": "inactive"}, {"smiles": "COc1cccc2c1C(=O)c1c(O)c3c(c(O)c1C2=O)CC(O)(C(=O)CO)CC3OC1CC(N(C)C)C(O)C(C)O1", "note": "(configuration not stated)", "outcome": "inactive"}, {"smiles": "Cn1ncc2c(O/N=C(\\N)c3ccc(C(F)(F)F)cc3)ncnc21", "outcome": "inactive"}, {"smiles": "Cc1ccc(Cl)cc1N1CCN(C(=O)c2noc(C)c2[N+](=O)[O-])CC1", "outcome": "inactive"}, {"smiles": "COCCn1c(C)cc(C2=NNC(=NC3CC3)SC2)c1C", "outcome": "inactive"}]}, {"assay": "non-specific cell cytotoxicity, dose response, cytotoxicity control for PAX8 inhibitor project, plate reader, dry powder samples (AID 743021; call rule not given here)", "conditions": "cell line, non-specific cytotoxicity counter-screen; series mostly up to 35 µM", "values": [{"smiles": "COc1cc(OC)c2c(-c3cccc(-c4ccc(OC)c(F)c4)c3)cc(=O)oc2c1", "outcome": "inactive"}, {"smiles": "CCc1cc(-c2n[nH]c(C)c2-c2nc3ccccc3n2C)c(O)cc1O", "outcome": "inactive"}, {"smiles": "Cn1c(CCN2CCCC2)nc2cc(NS(=O)(=O)c3ccccc3)ccc21", "outcome": "inactive"}, {"smiles": "COc1ccc(F)cc1-c1cc(NC=O)c2ncc(-c3cc(OC)c(OC)c(OC)c3)n2c1", "outcome": "inactive"}, {"smiles": "COc1ccc(C2=NNC(=Nc3cc(S(=O)(=O)N(C)C)ccc3C)SC2)c(OC)c1", "outcome": "inactive"}, {"smiles": "C=C(C)c1nc(Oc2ccccc2)nc(Oc2ccccc2)n1", "outcome": "inactive"}, {"smiles": "O=C(Nc1ccc(N2CCN(C(=O)c3ccccc3)CC2)cc1)c1ccc([N+](=O)[O-])o1", "outcome": "inactive"}, {"smiles": "Cc1nc(Nc2nc(CSc3nc4ccccc4[nH]3)cc(=O)[nH]2)nc2ccccc12", "outcome": "inactive"}, {"smiles": "OCCCNc1nccc(-c2cc(Nc3cccc(Cl)c3)ncn2)n1", "outcome": "inactive"}, {"smiles": "O=C(Nc1cccc(Cl)c1)Nc1nnc(-c2ccncc2)s1", "outcome": "inactive"}, {"smiles": "COc1ccc(/C=N/NC(=O)c2[nH]c3ccc(Br)cc3c2-c2ccccc2)cc1", "outcome": "inactive"}, {"smiles": "COc1cccc2c1C(=O)c1c(O)c3c(c(O)c1C2=O)CC(O)(C(=O)CO)CC3OC1CC(N(C)C)C(O)C(C)O1", "note": "(configuration not stated)", "outcome": "inactive"}]}]}
